Bioassay records from PubChem BioAssay.
This is a sample that favours compounds with a hit; in the whole collection about 2.7% have one here.
GALC G270D up = galactocerebrosidase G270D activity enhancement, cell-based; P54803; 145M-Twi-hGALC-G270D cells (Twitcher mouse brain line with human GALC G270D), HMU-beta-Gal fluorescence, 48 h; Potency, µM (top dose mostly 57.5 µM), most hits filed as activators; hit rate 0.1% among 45,000; AID 1159614; also: nearly all actives have a fitted effect of over 65% in size
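Fluorescence readout: HMU-β-gal cleavage by mutant GALC (0.1 mM final, citrate/phosphate pH 5.2 with 1 mg/mL taurocholate), stopped with carbonate/bicarbonate plus Triton X-100. Cells: murine Twitcher 145M-Twi expressing human G270D GALC; qHTS for activators.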
HTT prom inh = inhibitors of huntingtin promoter activity | HEK293 HTT promoter firefly luciferase reporter, 24 h | Potency, µM (titrated, usually from 57.5 µM), usual class: inhibitors | hit rate 0.93% among 48,000 | AID 1508623; also: nearly all actives have a fitted effect of over 50% in size
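Firefly luciferase signal from promoter-reporter HEK293 cells was scaled between vehicle (0%) and zero RLU (-100%). Compounds were tested at final concentrations of up to 57.5 uM over 24 h at 37 degrees C. PTC124 at 50 uM final served as control inhibitor.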
HTT-AS promoter = activates huntingtin-antisense promoter activity. HEK293 HTT-AS promoter firefly luciferase reporter, 24 h; response scale: percent change from vehicle, -100% = no light. AID 1508624. Potency, µM (series often up to 57.5 µM), hits mostly activators. hit rate 0.24% among 48,000; also: nearly all actives have a fitted effect of over 55% in size
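Luminescence was read after Dual-Glo reagent and a 10 min room-temperature incubation. Values were normalized to vehicle (0% activity) and zero RLU (-100% activity). Reporter HEK293 cells had been exposed to compounds (up to 57.5 uM final) for 24 h.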
NTMT1 inh = NTMT1 methyltransferase inhibition; NTMT1 MTase-Glo SAH luminescence, purified enzyme; Potency, µM (doses to about 114 µM), most hits filed as inhibitors; Q9BV86; hit rate 2.5% among 59,000; also: nearly all actives have a fitted effect of over 65% in size
Target sequence (Q9BV86 whole entry, looked up): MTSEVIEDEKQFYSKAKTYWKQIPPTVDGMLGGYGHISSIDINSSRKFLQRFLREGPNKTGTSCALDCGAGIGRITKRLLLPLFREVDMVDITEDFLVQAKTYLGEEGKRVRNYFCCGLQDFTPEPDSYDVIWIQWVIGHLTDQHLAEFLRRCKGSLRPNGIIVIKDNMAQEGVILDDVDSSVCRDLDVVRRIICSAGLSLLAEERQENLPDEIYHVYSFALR
Large screens that a line does not name were inactive; ! = not confirmed by another sample. Calls follow the shape of the dose curve; as a rule, active = well fitted curve in the direction sought with a large enough effect; inconclusive = small, poorly fitted or top-dose-only effect, or another doubt; inactive = no such curve, though single readings can be large; an effect the other way counts as inactive or inconclusive.

CCOC(=O)c1ccc(O)c2ncc(NCC3CCCN(CCc4ccccc4)C3)cc12 (stereo unspecified)	none (no result: GALC G270D up, HTT prom inh, HTT-AS promoter)
COc1cc2c(NC3CCN(C4CCCCC4)CC3)nc(N3CCCN(C(C)C)CC3)nc2cc1OCCCN1CCCCC1	NTMT1 inh 20µM (no result: GALC G270D up, HTT prom inh, HTT-AS promoter)
COc1cccc(NC(=O)c2c(C)oc3nc(C)nc(N4CCCC4)c23)c1	NTMT1 inh 89µM
CCc1nc(C)cn1S(=O)(=O)c1ccc(Cl)c(Cl)c1OC	HTT prom inh 13µM
CC(=O)N1CCCc2cc(S(=O)(=O)N3CCC(C(=O)Nc4ccc(C)cc4Cl)CC3)ccc21	HTT prom inh inconclusive
Cc1ccccc1-c1noc(-c2ccc(N3CCCC3)c([N+](=O)[O-])c2)n1	HTT prom inh 10µM
COC1C=C([C@@H]2CC=C3[C@@]4(C)C(CC[C@]32C)[C@@]2(C)C=CC(=O)C(C)(C)C2C[C@H]4OC(C)=O)C(=O)O1 (stereo partly specified)	none (no result: GALC G270D up, HTT prom inh, HTT-AS promoter)
Clc1ncoc1-c1c[nH]c2ccccc12	none (no result: GALC G270D up, HTT prom inh, HTT-AS promoter)
FC(F)(F)c1ccccc1-c1nc(NCc2ccc(Cl)cc2)c2ccccc2n1	none (no result: GALC G270D up, HTT prom inh, HTT-AS promoter)
CC1CCN(c2nc3ccc(C(=O)NCc4ccccc4Cl)cc3s2)CC1	HTT prom inh 0.28µM
Cn1ncc(Cl)c1-c1cc(C(=O)N[C@H](CN)Cc2ccc(F)c(F)c2)oc1Cl	none (no result: GALC G270D up, HTT prom inh, HTT-AS promoter)
CNC1CCC(N(Cc2cccc(-c3ccncc3)c2)C(=O)c2sc3ccccc3c2Cl)CC1 (stereo unspecified)	NTMT1 inh 35µM! (no result: GALC G270D up)
O=C(Nc1ccc(C(F)(F)F)cc1)c1cc(S(=O)(=O)NC2CCCCCC2)ccc1F	HTT prom inh 28µM
Cc1ccc(CCNc2ncnc3onc(-c4ccc(Cl)cc4)c23)cc1	HTT prom inh inconclusive
CCOC(=O)c1c(NC(=O)c2ccc(S(=O)(=O)N(CC(C)C)CC(C)C)cc2)sc2c1CCN(CC)C2	HTT prom inh inconclusive, NTMT1 inh 89µM
C[C@H](Oc1cc(-n2cnc3ccc(CN4CCN(C)CC4)cc32)sc1C(N)=O)c1ccccc1C(F)(F)F	NTMT1 inh 25µM (no result: GALC G270D up, HTT prom inh, HTT-AS promoter)
CCNc1ccc(-c2nc(-c3ccco3)no2)cc1[N+](=O)[O-]	HTT-AS promoter 0.35µM
CN(C)C/C=C/C(=O)Nc1ccc(C(=O)Nc2cccc(Nc3ncc(Cl)c(-c4c[nH]c5ccccc45)n3)c2)cc1	NTMT1 inh 50µM! (no result: GALC G270D up, HTT prom inh, HTT-AS promoter)
Cc1ccc(NC(=O)CSc2nc(-c3ccco3)cc(C(F)(F)F)n2)cc1C	HTT prom inh inconclusive
CCOc1ccc(/C=C/c2nc3ccccc3n2S(=O)(=O)c2cccc(Cl)c2)cc1	HTT prom inh inconclusive, NTMT1 inh 5µM
CC(=O)c1cccc(NC(=O)c2nc3ccccc3n(C)c2=O)c1	HTT-AS promoter inconclusive, NTMT1 inh 25µM
NC(=O)c1nc(Nc2ccccc2)sc1NC(=O)c1c(F)cccc1F	HTT-AS promoter inconclusive
N#Cc1ccc(-c2ccc(NC(=O)Nc3ccc(-c4ccnc5nc[nH]c45)cc3)cc2)cc1	none (no result: GALC G270D up, HTT prom inh, HTT-AS promoter)
Cc1nc(NC(=O)N2CCCC2C(N)=O)sc1-c1ccnc(C(C)(C)C(F)(F)F)c1 (stereo unspecified)	NTMT1 inh 45µM (no result: GALC G270D up, HTT prom inh, HTT-AS promoter)
Cc1ccc(NC(=O)c2sc3ccccc3c2Cl)cc1	HTT-AS promoter inconclusive
CC1(C)CC[C@]2(C(=O)O[C@@H]3O[C@H](CO)[C@@H](O)[C@H](O)[C@H]3O)CC[C@]3(C)C(=CCC4[C@@]5(C)CC[C@H](OC6OC(C(=O)O)C(OC7OC(CO)C(O)C(O)C7O)C(O)C6O)C(C)(C)C5CC[C@]43C)C2C1 (stereo partly specified)	none (no result: GALC G270D up, HTT prom inh, HTT-AS promoter)
CN1CCc2c(sc3c2C(=O)NC(c2ccc(C(C)(C)C)cc2)N3)C1 (stereo unspecified)	NTMT1 inh 79µM
CC(C)/C=C1/NC(=O)C(C(C)C)n2c1nc1c(O)cccc1c2=O (stereo unspecified)	none (no result: GALC G270D up, HTT prom inh, HTT-AS promoter)
Cc1ccc(-n2ncc3c(N4CCCCCC4)ncnc32)cc1Cl	HTT prom inh 0.35µM
CCOc1cc(Cl)c(S(=O)(=O)n2cc(C)nc2CC)cc1Cl	HTT prom inh 16µM
C[C@@H]1O[C@@H](O[C@H]2[C@H](O)[C@@H](O)[C@H](OC[C@H]3O[C@@H](OC(=O)[C@]45CCC(C)(C)C[C@H]4C4=CCC6[C@@]7(C)CC[C@H](O[C@@H]8OC[C@H](O)[C@H](O[C@@H]9O[C@H](CO)[C@@H](O)[C@H](O)[C@H]9O)[C@H]8O)[C@@](C)(CO)C7CC[C@@]6(C)[C@]4(C)CC5)[C@H](O)[C@@H](O)[C@@H]3O)O[C@@H]2CO)[C@H](O)[C@H](O)[C@H]1O (stereo partly specified)	none (no result: GALC G270D up, HTT prom inh, HTT-AS promoter)
C=C1C(=O)O[C@@H]2C3=C(C)CCC[C@]3(C)CC[C@@]12O	none (no result: GALC G270D up, HTT prom inh, HTT-AS promoter)
O=C(O)c1ccc(O)c2ncc(N3CCCCC3)cc12	none (no result: GALC G270D up, HTT prom inh, HTT-AS promoter)
Cc1oc(-c2ccccc2F)nc1CSCC(=O)N1CCN(c2ccccc2)CC1	HTT prom inh 22µM
CN1CCN(S(=O)(=O)c2ccc(-c3cnc(N)c(C(=O)Nc4cccnc4)n3)cc2)CC1	none (no result: GALC G270D up, HTT prom inh, HTT-AS promoter)
COc1cc2nc(N3CCN(C)CC3)nc(NCCN(C)C)c2cc1OC	none (no result: GALC G270D up, HTT prom inh, HTT-AS promoter)
CC(C)c1ccc(C2NC(=O)c3c(sc4c3CCN(C)C4)N2)cc1 (stereo unspecified)	none
O=C(CCNS(=O)(=O)c1ccc2c(c1)CCN2C(=O)C1CC1)N1CCN(c2cccc(C(F)(F)F)c2)CC1	HTT prom inh 28µM
Cc1ccc(OCC(=O)Nc2nnc(SCc3cc(=O)n4cccc(C)c4n3)s2)cc1	NTMT1 inh inconclusive
C=CCc1ccc(O[C@@H]2O[C@H](CO)[C@@H](O)[C@H](O)[C@H]2O)c(OC)c1	none (no result: GALC G270D up, HTT prom inh, HTT-AS promoter)
N#CC1=C2SCN(C3CCCCC3)CN2C(=O)CC1c1ccc(Cl)cc1 (stereo unspecified)	NTMT1 inh 25µM
CCOc1ccc(CCNc2ncnc3onc(-c4ccc(Cl)cc4)c23)cc1	HTT prom inh 14µM
COc1ccc(CCNc2ncnc3onc(C)c23)c(OC)c1	HTT prom inh 1.3µM
Nc1cc(C(F)(F)F)c(-c2nc(N3CCOCC3)nc(N3CCOCC3)n2)cn1	none (no result: GALC G270D up, HTT prom inh, HTT-AS promoter)
COc1ccc(NC(=O)CSc2nc(-c3ccco3)cc(C(F)(F)F)n2)cc1OC	HTT prom inh 2.2µM
COc1cc2cc(CNc3ccccc3)c(=O)n(CC(=O)Nc3cc(C)cc(C)c3)c2cc1OC	GALC G270D up 40µM
CC(=O)N1CCCc2cc(S(=O)(=O)N3CCC(C(=O)Nc4c(C)cccc4C)CC3)ccc21	HTT prom inh 20µM
Cc1noc(C)c1-c1ccc2ncnc(NCc3ccccc3C(F)(F)F)c2c1	none (no result: GALC G270D up, HTT prom inh, HTT-AS promoter)
Cc1cc(Br)ccc1NC(=O)CN1C(=O)c2cccnc2Sc2ccccc21	NTMT1 inh 79µM
COc1ccc(NS(=O)(=O)c2ccc3c(c2)CCN3C(=O)C2CC2)cc1OC	HTT prom inh 4µM
CNC1CCC(N(Cc2cccc(-c3ccncc3)c2)C(=O)c2sc3c(F)ccc(F)c3c2Cl)CC1 (stereo unspecified)	NTMT1 inh 71µM! (no result: GALC G270D up)
O=C1NC(=O)C(c2c[nH]c3ccccc23)=C1c1c[nH]c2ccccc12	NTMT1 inh 11µM (no result: GALC G270D up, HTT prom inh, HTT-AS promoter)
O=C(Nc1cc(Oc2cc(F)c(NC(=O)C3(C(=O)Nc4ccc(F)cc4)CC3)cc2F)ccn1)C1CC1	none (no result: GALC G270D up, HTT prom inh, HTT-AS promoter)
Cc1cc(-c2nnc3n2CCCCC3)c(C)n1-c1ccncc1	none (no result: GALC G270D up, HTT prom inh, HTT-AS promoter)
